High-throughput results as filed in PubChem.
SENP6 inh = inhibitors of human SENP6 protease | Q9GZR1 | Recombinant SENP6 catalytic domain, aminoluciferin luminescence | inhibition, % at 10 µM | hit rate 1.8% among 330,000;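 active = inhibition above about 50% at the single tested dose, limit read from the data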
Target sequence (Q9GZR1 628-1112 limits assumed): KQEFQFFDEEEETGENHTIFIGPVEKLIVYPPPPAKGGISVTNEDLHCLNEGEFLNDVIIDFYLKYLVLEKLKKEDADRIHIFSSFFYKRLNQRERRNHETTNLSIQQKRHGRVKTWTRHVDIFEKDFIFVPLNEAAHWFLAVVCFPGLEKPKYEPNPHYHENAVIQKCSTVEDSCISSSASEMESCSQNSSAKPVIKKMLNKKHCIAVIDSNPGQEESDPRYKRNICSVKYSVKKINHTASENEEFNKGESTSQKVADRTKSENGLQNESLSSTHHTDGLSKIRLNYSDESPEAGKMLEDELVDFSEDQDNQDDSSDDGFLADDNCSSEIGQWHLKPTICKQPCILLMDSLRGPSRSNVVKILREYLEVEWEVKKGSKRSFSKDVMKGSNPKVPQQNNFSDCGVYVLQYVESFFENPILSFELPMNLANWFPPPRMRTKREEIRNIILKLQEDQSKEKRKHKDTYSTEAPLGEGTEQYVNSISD
HSP90 inh = blocks HSP90-mediated luciferase refolding in reticulocyte lysate; hit rate 0.91% among 290,000; Rabbit reticulocyte lysate, luciferase refolding luminescence, 3 h; inhibition, % at 5.6 µM;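 active = inhibition above the screen-wide mean plus 3 SD, computed separately per campaign, cut at about 16% in these data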;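 note: inhibitors lower the luminescence because luciferase stays unfolded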
SENP7 block = inhibitors of human SENP7 protease; AID 434973; recombinant SENP7, Z-RLRGG-aminoluciferin luminescence, 40 min; hit rate 1.5% among 330,000; Q9BQF6; inhibition, % at 5 µM;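 active = inhibition above about 50% at the single test dose, limit read from the data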
SENP8 block-1 = blocks human SENP8 cleavage of Nedd8 substrate; recombinant SENP8, Nedd8 substrate fluorescence; inhibition, % at 20 µM; hit rate 0.64% among 360,000; in the data active = inhibition mostly above about 40%, no sharp cut-off; inactive = mostly below about 27%
SENP8 block-2 = inhibitors of human SENP8 protease | Q96LD8 | purified SENP8, Z-RLRGG-aminoluciferin cleavage, luminescence | inhibition, % at 10 µM | hit rate 1.2% among 330,000; in the data active = inhibition above about 50%
SENP8 confirm = human SENP8 inhibition, confirmed | Recombinant SENP8, Z-RLRGG-aminoluciferin luminescence, 60 min | shares compounds with SENP7 block | hit rate 40% among 6,200 | AID 488912 | inhibition, % at 12.5 µM;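 active = mean inhibition across replicates above about 50%, limit read from the data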
SENP6 conf = confirmation of human SENP6 protease inhibitors. shares compounds with SENP7 block. recombinant SENP6, Z-RLRGG-aminoluciferin luminescence. inhibition, % at 12.5 µM. hit rate 58% among 6,200. AID 488915
SENP7 conf = human SENP7 inhibition, confirmed; shares compounds with SENP7 block; recombinant SENP7, Z-RLRGG-aminoluciferin luminescence, 40 min; inhibition, % at 12.5 µM; hit rate 69% among 6,200
Casp3 select = selectivity test for SENP inhibitors: human caspase-3 inhibition. purified caspase-3, Z-DEVD-aminoluciferin luminescence, 60 min. hit rate 60% among 6,200. shares compounds with SENP7 block. inhibition, % at 12.5 µM. AID 488918;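 active = mean inhibition above about 50%, limit read from the data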
SENP luc ctr = luminescence interference (SENP counter-screen) | hit rate 39% among 6,200 | Pre-incubated SENP8/Z-RLRGG-aminoluciferin, luciferase luminescence interference | shares compounds with SENP7 block | inhibition, % at 12.5 µM | AID 488919;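 active = mean inhibition above about 50% when retested at one dose, limit read from the data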
Each line names hits and unclear results; the compound was inactive in the other large screens (follow-up assays come after a bar, where shown). Most compounds without a hit are left out; they make up all but 2.8% or so of the library.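 Rule for the calls, unless noted: active = mean inhibition above about 50% in the one-dose retest (limit read from the data); inactive = the rest.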

CCOC(=O)c1cnc2c(cnn2C)c1NCCC#N	none
O=Nc1c2nc3ccccc3n(O)c-2c2ccccc12	SENP6 inh 50 | SENP8 confirm inactive | SENP6 conf inactive | SENP7 conf inactive | Casp3 select 53 | SENP luc ctr inactive
CCCC(=Nc1ccccc1)C1=C(O)C(C(=O)OC)C(C)(C)CC1=O (stereo not given)	none
COc1ccc(C(=O)/C=C/c2ccc(O)cc2)cc1	SENP7 block 62.0, SENP8 block-2 51.0 | SENP8 confirm inactive | SENP6 conf 56.6 | SENP7 conf 76.4 | Casp3 select inactive | SENP luc ctr 89.4
COc1ccc(N/C=C2\CCc3ccccc3C2=O)cc1	SENP6 inh 97.3, HSP90 inh 42.0, SENP8 block-2 95.6 | SENP8 confirm inactive | SENP6 conf 100.6 | SENP7 conf 103.9 | Casp3 select 98.6 | SENP luc ctr 70.4
CC(NC(=O)COc1ccc(/C=N/NS(=O)(=O)c2ccccc2)cc1)c1ccccc1 (stereo not given)	none
Cn1c(-c2ccccc2)cnc1SCC(=O)N1CCCc2ccccc21	none
CCCCN(CCCC)S(=O)(=O)c1c(C)[nH]c(=O)[nH]c1=O	none
O=C(CSC1=NNC(c2ccccn2)S1)Nc1cccc(Cl)c1 (stereo not given)	none
CC(C)c1ccc2oc(-c3ccc(NC(=O)c4ncn[nH]4)cc3)nc2c1	none
CCOc1cc(/C=C2\SC(=S)N(Nc3ccccc3)C2=O)ccc1O	SENP6 inh 85 | SENP8 confirm 60 | SENP6 conf 69 | SENP7 conf 81 | Casp3 select inactive | SENP luc ctr 55
Fc1ccc(-c2nnc(-c3ccc(Cl)cc3Cl)o2)cc1	SENP6 inh 74.2, SENP7 block 92.4, SENP8 block-2 72.2 | SENP8 confirm 59.7 | SENP6 conf 64.8 | SENP7 conf 86.0 | Casp3 select 79.3 | SENP luc ctr inactive
Cc1ccc(-n2ncc3c(=O)n(CC(N)=O)cnc32)cc1C	none
Cc1[nH][nH]c(=O)c1N=Nc1ccc(Br)c(Cl)c1	SENP6 inh 94, SENP7 block 71, SENP8 block-2 86 (no result: HSP90 inh) | SENP8 confirm inactive | SENP6 conf inactive | SENP7 conf inactive | Casp3 select inactive | SENP luc ctr inactive
COc1ccccc1C(=O)NC(C)c1ccccc1 (stereo not given)	none
CSCCC(NC(N)=O)C(=O)Nc1ccc(C)cc1 (stereo not given)	none
c1ccc(-c2ccc(-c3nc(-c4ccncc4)no3)cc2)cc1	SENP6 inh 91, SENP8 block-2 83 | SENP8 confirm inactive | SENP6 conf inactive | SENP7 conf inactive | Casp3 select 72 | SENP luc ctr inactive
CCOc1ccc(CN2CCC(C(=O)N3CCN(c4ccccc4F)CC3)CC2)cc1OC	none
COc1ccc(-c2cc(C(=O)Oc3ccc([N+](=O)[O-])cc3)c3ccccc3n2)cc1	none
CC(/C=C1\SC(=S)N(NC(=O)c2ccccc2C)C1=O)=C\c1ccccc1	none
Cc1nc2cc(-c3ccccc3)sc2c(=O)n1N	SENP6 inh 96, HSP90 inh 49, SENP7 block 99, SENP8 block-2 96 | SENP8 confirm 98 | SENP6 conf 99 | SENP7 conf 102 | Casp3 select 98 | SENP luc ctr 97
O=C(Nc1ccc(Cl)cc1)Nc1ccccc1C(=O)NCc1ccco1	SENP6 inh 91, SENP7 block 96, SENP8 block-2 84 | SENP8 confirm 80 | SENP6 conf 81 | SENP7 conf 99 | Casp3 select 78 | SENP luc ctr 78
O=C(N/N=C/c1c[nH]c2ccccc12)c1cc(Br)ccc1O	none
COCCn1c(N)c(S(=O)(=O)c2cccs2)c2nc3ccccc3nc21	none
O=C(c1ccccc1)c1cc2ccc(O)cc2oc1=O	SENP6 inh 95, SENP7 block 98, SENP8 block-2 96 | SENP8 confirm 98 | SENP6 conf 99 | SENP7 conf 102 | Casp3 select 98 | SENP luc ctr 96
O=C(O)c1cccc(-c2ccc(/C=N/n3cnc4sc5c(c4c3=O)CCCC5)o2)c1	none (no result: SENP8 block-1)
COc1ccc(-c2nnc(-c3ccc(F)cc3)o2)cc1	SENP6 inh 58, SENP7 block 69, SENP8 block-2 57 | SENP8 confirm inactive | SENP6 conf inactive | SENP7 conf inactive | Casp3 select inactive | SENP luc ctr inactive
COc1ccc(-c2nc(C#N)c(N3CCCCCC3)o2)cc1	SENP7 block 84 | SENP8 confirm inactive | SENP6 conf inactive | SENP7 conf inactive | Casp3 select inactive | SENP luc ctr inactive
Cc1cnc(C(=O)Nc2ccccc2F)cn1	SENP6 inh 68 | SENP8 confirm inactive | SENP6 conf inactive | SENP7 conf 74 | Casp3 select 75 | SENP luc ctr inactive
COc1ccccc1CNC(=O)[C@H](C)NC(=O)C1CCN(C(=O)[C@@H](N)Cc2ccccc2)CC1	none
COc1ccc(C(=O)CC(=O)c2ccccc2)cc1	SENP6 inh 77, SENP7 block 74, SENP8 block-2 67 (no result: HSP90 inh) | SENP8 confirm 70 | SENP6 conf 70 | SENP7 conf 92 | Casp3 select 55 | SENP luc ctr 59
OC(COc1cccc2ccccc12)CN1CCOCC1 (stereo not given)	none (no result: SENP6 inh, HSP90 inh, SENP7 block, SENP8 block-2)
COc1cccc(C(=O)Nc2sc3c(c2C(=O)O)CCCC3)c1	SENP6 inh 89, SENP8 block-2 84 | SENP8 confirm inactive | SENP6 conf 74 | SENP7 conf 68 | Casp3 select 79 | SENP luc ctr inactive
Nc1ccc(-c2nc3ccccc3[nH]2)cc1	SENP6 inh 69.7, SENP7 block 64.8 | SENP8 confirm inactive | SENP6 conf inactive | SENP7 conf 82.6 | Casp3 select 81.8 | SENP luc ctr 66.0
O=C(/C=C\Nc1ccccc1Br)c1ccc2c(c1)OCO2	SENP6 inh 87.1, SENP7 block 89.0, SENP8 block-2 86.4 | SENP8 confirm 84.2 | SENP6 conf 92.8 | SENP7 conf 97.8 | Casp3 select 78.0 | SENP luc ctr inactive
O=C(N/N=C/c1ccc2ncccc2c1)c1ccco1	SENP6 inh 66.5, HSP90 inh 31.1, SENP7 block 66.3 | SENP8 confirm 53.4 | SENP6 conf 52.7 | SENP7 conf 83.8 | Casp3 select 87.2 | SENP luc ctr 64.5
Cn1c(CCC(=O)O)nc2cc(S(=O)(=O)N3CCCCC3)ccc21	none (no result: HSP90 inh)
O=C1C=C(Nc2ccc(F)cc2)c2ccccc2C1=O	SENP6 inh 82, SENP8 block-2 72 (no result: HSP90 inh) | SENP8 confirm inactive | SENP6 conf 89 | SENP7 conf inactive | Casp3 select inactive | SENP luc ctr inactive
O=C(Nc1cccnc1)c1ccc(Oc2ccccc2)cc1	SENP6 inh 90.4, SENP7 block 89.0, SENP8 block-2 78.3 | SENP8 confirm 85.0 | SENP6 conf 87.6 | SENP7 conf 98.4 | Casp3 select 85.2 | SENP luc ctr 70.2
Cc1ccc2nc(SCC(=O)c3ccc4c(c3)OCO4)[nH]c2c1	none
